Five compounds from PubChem BioAssay AID743262 (National Center for Advancing Translational Sciences (NCATS), 2014) can be followed below.

About 25 (2%) of roughly 1,300 compounds were called active. Roughly 9% stayed inconclusive and do not appear here. Many of the other results were omitted from the sample, so actives are more common in it than they were. A number with no mark means an inactive call. The call rests on the fitted dose curve; in most records, active means well fitted activation curve with a large enough effect; inconclusive means small, poorly fitted or top-dose-only effect; inactive means flat fitted curve, though single readings scatter.
Potency means the concentration at half of the fitted maximal effect.

Glucagon-like peptide 1 receptor (Homo sapiens), sequence (P43220 whole entry, looked up): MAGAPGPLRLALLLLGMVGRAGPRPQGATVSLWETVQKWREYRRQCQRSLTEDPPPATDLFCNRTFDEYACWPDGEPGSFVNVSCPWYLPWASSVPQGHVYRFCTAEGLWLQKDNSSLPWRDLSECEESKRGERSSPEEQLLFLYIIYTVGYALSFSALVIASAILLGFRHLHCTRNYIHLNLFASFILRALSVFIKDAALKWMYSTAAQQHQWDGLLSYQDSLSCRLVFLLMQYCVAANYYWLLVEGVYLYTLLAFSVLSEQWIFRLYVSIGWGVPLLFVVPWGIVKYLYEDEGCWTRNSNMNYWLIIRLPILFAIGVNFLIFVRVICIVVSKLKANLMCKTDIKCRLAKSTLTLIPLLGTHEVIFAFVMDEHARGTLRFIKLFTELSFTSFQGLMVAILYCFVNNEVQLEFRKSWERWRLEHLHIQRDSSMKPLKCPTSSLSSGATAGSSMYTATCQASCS

This test has as its target Glucagon-like peptide 1 receptor (Homo sapiens) (UniProt P43220). As to the kind of experiment: qHTS of GLP-1 Receptor Agonists: Hit Validation. On activation: % of control where 0% means no effect. The note with it: HEK293 GLP-1R, cAMP-response luciferase, 4-6 h; series mostly up to 46.1 µM; activation: at the top concentration. The text has this:
The overall goal of this project was to develop a novel assay for discovering small molecule ligands for class B1 G protein-coupled receptors (GPCRs). Very few agonists (or inverse agonists) with generally weak activity for this entire group of physiologically important receptors are known to date. To establish proof-of-principle that this critical bottleneck can be overcome with a suitable screening approach, our studies focused on the class B1 receptor for glucagon-like peptide-1 (GLP-1R), a potential therapeutic target for diabetes and neurodegenerative disease. The assay was developed in a "mix and measure" format using a cell-based functional readout. Toward this goal, stably transfected HEK293 cell clones were established that co-express (i) a cAMP-responsive luciferase reporter gene, and (ii) GLP-1Rs that upon ligand interaction either stimulate (agonists) or inhibit (inverse agonists) luciferase activity. In different cell lines to be used for screening, expressed GLP-1Rs are specifically optimized for high sensitivity detection of either weak agonists (hypersensitive receptor) or inverse agonists (constitutively active receptor mutant). In addition, control cell lines were developed that express either the cAMP-responsive reporter gene without recombinant GLP-1Rs (enabling initial exclusion of GLP-1R independent effects of candidate probes), or the reporter gene together with wild type GLP-1Rs (for confirmation of probe activity at this receptor), or the reporter gene in combination with the constitutively active orphan receptor GPR119 (enabling initial exclusion of GLP-1R independent inhibitory effects of candidate inverse agonists). To that end, this assay was optimized for 1536-well format and screened against the MLSMR. NIH Molecular Libraries Probe Production Network [MLPCN] NIH Chemical Genomics Center [NCGC] Grant: NS064851 PI Name: Martin Beinborn, Tufts Medical Center
In a white solid 1536-well plate, 6 uL of cells are dispensed in DMEM without phenol red, 10% Nu serum, and 1% pen-strep medium. The plates are then incubated for 12 hours at 37 deg C at 5% CO2 before 23 nL of compounds are added. After a 4-6 hr incubation at37 deg C and 5% CO2, 3 uL of detection reagent are added and after a 12 min incubation at RT, a luminescent read is obtained on the ViewLux.
On the technique in general: qHTS replaces the single test concentration by a dilution series.
In the case of `CC(Cc1ccc(O)cc1)NCC(O)c1ccc(O)c(O)c1` (stereo not given), the Potency was 9.2 nM (active).

For the compound `N#Cc1c(/N=C/c2ccc(O)cc2O)sc2c1C1CCN2CC1`, the “activation” value was 12.4%.

`O=c1[nH]cnc2nc(-c3ccc(N(CCCl)CCCl)cc3)[nH]c12`: the “activation” value was 17.1%.

Take `CN1CCN=C(c2ccccc2)c2cc(Cl)ccc21`: the “activation” value was -0.229%.

For `C[C@@H]1CN([C@H](C)CO)C(=O)CCCn2cc(nn2)CO[C@H]1CN(C)C(=O)Oc1ccc2ccccc2c1`, the “activation” value was -0.911%.
